Bioassay records as filed in PubChem.
This is a sample that favours compounds with a hit; in the whole collection about 9% have one here.
HPGD block = qHTS Assay for Inhibitors of HPGD (15-Hydroxyprostaglandin Dehydrogenase). 15-hydroxyprostaglandin dehydrogenase [NAD(+)] (Homo sapiens), P15428. purified HPGD, NADH fluorescence kinetic, PGE2 substrate. Potency, µM, inactives show at the top dose activity change, negative = inhibition, actives largely listed as inhibitors. hit rate 4.3% among 150,000. AID 894, 2007; also: potency is read from the fitted curve at half-maximal effect
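NADH formation kinetics: reaction with 30 uM PGE2 and 1 mM NAD+ (final), 20 nM enzyme, Tris-HCl pH 8 with Tween 20, after 15 min compound preincubation at room temperature. Fluorescence change, last versus first of five reads.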
ALDH1A1 inh = qHTS Assay for Inhibitors of Aldehyde Dehydrogenase 1 (ALDH1A1) | Aldehyde dehydrogenase 1A1 (Homo sapiens), P00352 | Purified ALDH1A1, NADH fluorescence, propionaldehyde substrate | Potency, µM (titrated, usually from 75.3 µM), for inactives: at the highest dose activity, negative = inhibition, most hits filed as inhibitors | hit rate 7.3% among 220,000 | AID 1030, 2008;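 also: potency is read from the fitted curve at half-maximal effect; plate controls were no enzyme wells and a reference inhibitor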
Target sequence (P00352 whole entry, looked up): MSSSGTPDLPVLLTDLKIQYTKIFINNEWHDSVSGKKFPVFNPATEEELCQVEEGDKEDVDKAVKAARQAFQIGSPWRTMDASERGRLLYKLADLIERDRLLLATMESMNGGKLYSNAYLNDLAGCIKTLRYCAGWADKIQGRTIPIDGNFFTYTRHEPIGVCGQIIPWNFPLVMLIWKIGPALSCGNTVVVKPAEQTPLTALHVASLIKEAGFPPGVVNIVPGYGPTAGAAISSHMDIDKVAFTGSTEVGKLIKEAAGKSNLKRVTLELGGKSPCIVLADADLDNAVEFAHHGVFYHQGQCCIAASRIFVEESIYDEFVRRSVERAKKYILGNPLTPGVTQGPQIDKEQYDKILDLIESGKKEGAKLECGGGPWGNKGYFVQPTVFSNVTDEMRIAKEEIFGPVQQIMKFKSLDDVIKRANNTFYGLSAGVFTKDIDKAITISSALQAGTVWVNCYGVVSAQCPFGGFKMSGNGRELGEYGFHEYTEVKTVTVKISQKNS
IMPase inh = qHTS Assay for Identifying the Cell-Membrane Permeable IMPase Inhibitors; CHO-M1 cells, IP1 accumulation, HTRF TR-FRET ratio; inhibition (IP1 accumulation), % at 46.1 µM; 120,000 tested, under 10 active; active = well fitted curve in the direction sought with a large enough effect in the signal ratio, not every such curve was filed as active; inconclusive = small, poorly fitted or top-dose-only effect, or a change in a side signal; inactive = no such curve, though single readings can be large or run the other way; the % refers to the signal ratio;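 also: cells stimulated with carbachol in lithium chloride buffer; plate controls were DMSO basal wells for no effect and reference inhibitor wells for full effect; higher means more IMPase inhibition seen as more IP1 and lower FRET ratio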
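Measured: the HTRF emission ratio (665/620 nm) plus the 620 nm donor channel, each fitted to the Hill equation to give AC50. Cells were CHO-M1 given compounds up to 46 uM and a 30 min carbachol stimulation at 37C.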
* marks the source's active call; other numbers are inactive results; ? = inconclusive; . = no result shown; ! = a repeat was not active; [ ] = another dose, or the depositor's remark. Unless noted, calls follow the shape of the dose curve; as a rule, active = well fitted inhibition curve with a large enough effect (not every such curve was filed as active); inconclusive = small, poorly fitted or top-dose-only effect, or another doubt; inactive = no such curve, though single readings can be large or run the other way. Unless noted, % is scaled to controls: 0 for no effect and ±100 for the full control effect.

SMILES	HPGD block	ALDH1A1 inh	IMPase inh
C[C@@H](c1ccccc1)N1C(=O)[C@H]2[C@H]3[C@H](O)[C@H](O)C/C(=N/OC[C@@H](O)COCc4ccco4)[C@H]3CC[C@@H]2C1=O	.	-11%[13.5 µM]	.
Cc1cc(C)cc(C(=O)N2CCN(c3ccccn3)CC2)c1	.	-8%	.
COC(=O)c1cc(NC(=O)Cc2ccc(OC)cc2)cc(C(=O)OC)c1	-15%	0.89µM*	-3
Cc1cccc(C(=O)NNC(=O)c2ccc(Br)cc2)c1	.	9%	.
CCOC(=O)N1CCN(C(=O)Nc2ccc3nc(C)sc3c2)CC1	-4%	?	12
COc1ccc(/C=N/NC(=O)Cn2nc([N+](=O)[O-])cc2C)c(OC)c1OC	.	-3%	.
CC(C)CC(NC(N)=O)C(=O)OCC(=O)Nc1ccc(OC(F)F)cc1 (stereo not given)	.	4%	.
NC(=O)C(c1ccc(Cl)cc1)c1ccc(Sc2ccc(Cl)cc2)nn1 (stereo not given)	-8%	0%	10
O=S(=O)(NC1CCCC1)c1ccc(S(=O)(=O)N2CCc3ccccc32)cc1	-1%	32µM*	7
Cc1ccc(S(=O)(=O)Nc2ccc3oc(=O)sc3c2)c(C)c1	?	?	-4
Cc1ccc(N=Cc2c(O)[nH]c3ccccc23)c([N+](=O)[O-])c1	.	-1%	.
COc1ccc(C(=O)n2nc(C)cc2C)cc1OC	-9%	3%	2
CC(C)n1c(SCCCc2ccccc2)nc2c1c(=O)[nH]c(=O)n2C	20µM*	?	-5
Nc1nnc(SCC(=O)c2ccc([N+](=O)[O-])cc2)s1	.	2.8µM*	.
COc1c(O)cc(O)cc1O	-7%	5%	.
COc1cc(C(=O)NNC(=S)Nc2ccc(S(N)(=O)=O)cc2)cc(OC)c1OC	.	10µM*	.
CCOC(=O)c1c(SC)nc(SC)c2c1CCC2	-4%	0%	0
Cc1ccc(-c2ccc(SCC(=O)Nc3cc(C)on3)nn2)cc1	.	24%	.
Cc1ccc(OCC(=O)Nc2ccc(N3CCOCC3)cc2)c([N+](=O)[O-])n1	.	3%	.
N#C/C(=C\c1c(N(Cc2ccccc2)Cc2ccccc2)nc2ccccn2c1=O)C(N)=O	-4%	?	6
O=C(NCCCn1ccnc1)C(=O)Nc1ccccc1	.	5%	.
COCCNC(=O)C(c1ccc(F)cc1)N(C(=O)CCC(=O)Nc1nccs1)c1cccc(C)c1 (stereo not given)	.	3%	.
Cc1ccc(C)c(-n2c(C)cc(/C=N/NC(=O)c3c(C)nc4cc(C)ccn34)c2C)c1	?	13µM*	5
CCOC(=O)c1c(C)[nH]c(C(=O)COC(=O)C(C)Oc2ccc(Cl)cc2Cl)c1C (stereo not given)	-3%	8%	-1
CCOC(=O)N/N=C(\C)c1ccc(C)c([N+](=O)[O-])c1	?	-6%	-4
SMILES	HPGD block	ALDH1A1 inh	IMPase inh
O=C(NCCSc1ccccn1)c1ccc(Cl)cc1Cl	.	5%	.
c1ccc(CCNc2ncnc3scc(C4COc5ccccc5O4)c23)cc1 (stereo not given)	-16%	0.056µM*	13
Cc1ccc(NC(=S)NCCN2CCOCC2)cc1F	.	-1%	.
O=C(NN1C(=O)C2C3C=CC(O3)C2C1=O)c1cccc(Br)c1 (stereo not given)	.	28µM*	.
CN(C)C(=O)CSc1nnc(Cc2ccccc2)n1CC1CCCO1 (stereo not given)	.	3%	.
CN(C(=S)Nc1cccnc1)c1ccc(O)cc1	-8%	14µM*	.
Cc1ccc(Cl)cc1NC(=O)c1cnn2c1NC(c1ccco1)CC2C(F)(F)F (stereo not given)	-21%	?	9
Cc1nc(NC(=S)Nc2ccccc2)sc1C	.	22µM*	.
O=C(N/C(=C/C=C/c1ccccc1)C(=O)N1CCOCC1)c1ccccc1Br	.	-1%	.
O=C(NC(=S)Nc1cccc2ncccc12)c1ccccc1	.	14µM*	.
CCOC(=O)/C=C1\NC(C)(C)Cc2cc(OC)c(OC)cc21	-5%	-4%	-10
Cc1ccc(-c2c(C#N)c(N)n3c(nc4ccccc43)c2C#N)cc1	?	19µM*	0
COc1ccc(O[C@H]2C=C[C@@H](c3ccccc3)O[C@H]2CO/N=C(/C)CCC(=O)OC[C@@H]2O[C@H](c3ccccc3)C=C[C@@H]2Oc2ccc(OC)cc2)cc1	.	7%[13.5 µM]	.
O=C(CCCn1c(SCC(=O)NCCc2ccccc2)nc2ccccc2c1=O)NCC1CCCO1 (stereo not given)	.	2%	.
O=c1[nH]c(=O)n(C2CCCO2)cc1Br (stereo not given)	7%	16%	-7
Cc1ccc2nc(-c3cccnc3SCC(=O)N3c4ccccc4CC3C)[nH]c2c1 (stereo not given)	?	?	-3
COc1cccc(Nc2ncc3nc(-c4cccs4)c(=O)n(-c4ccccc4)c3n2)c1	.	1%	.
CCCC(NC(=O)CCl)c1ccccc1 (stereo not given)	.	2%	0
CCN(CC)c1ccc(C2CC(=O)Nc3cc(OC)c(OC)cc32)cc1 (stereo not given)	-10%	13µM*	9
CCN(CC)C(=O)c1cc2cc([N+](=O)[O-])ccc2s1	28µM*	-5%	-4
C=CCN1C(=O)C(Cc2ccc(OC)cc2)S/C1=N/N=C/c1ccco1 (stereo not given)	-25%	7.1µM*	10
Cc1cc(C)c(OCCOCCn2c(-c3ccc(Cl)cc3)nc3ccccc3c2=O)c(C)c1	.	.	-27
Fc1ccc(OCCOCCNCC2CCCO2)cc1 (stereo not given)	-14%	-8%	2
O=C(Nc1ccc(Cl)c(C(F)(F)F)c1)C(Cc1ccccc1)NS(=O)(=O)c1ccc(Br)s1 (stereo not given)	.	.	15
Cc1ccccc1-n1ncc(C(C)NC(=O)c2ccccc2)c1C (stereo not given)	.	4%	.
SMILES	HPGD block	ALDH1A1 inh	IMPase inh
CCc1ccc(NC(=S)Nc2ccc3cn[nH]c3c2)cc1	-7%	?	.
CCOC(=O)c1c(NC(=O)Cn2ccsc2=N)sc(C)c1C	.	3%	.
Cc1cc(C(=O)CSc2nc3ccccc3o2)c(C)n1CC1CCCO1 (stereo not given)	-7%	-10%	9
CC1(C(=O)N2CC3(CC(c4cccc([N+](=O)[O-])c4)=NO3)C[C@H]2C(=O)NCC(N)=O)CC1 (stereo not given in full)	-6%	5%	0
O=C(CCc1ccccc1)NCCC1=CCCCC1	25µM*	5%	.
C=CCn1c(SCc2csc(C)n2)nc2sc3c(c2c1=O)CCCC3	-14%	?	3
O=C(O)c1cc(-c2ccco2)nc2ccc(Br)cc12	?	4µM*!	?
O=S(=O)(Nc1ccc2c3c(cccc13)CC2)c1ccc(F)cc1	-15%	13µM*	3
O=C(c1c(O)c2ccc(Cl)cc2[nH]c1=O)C1CC1	-1%	1%	2
COc1ccc(CN(C(=O)c2ccco2)c2ccc(C)cc2)cc1OC	-7%	7.9µM*	7
COc1cc(OC)c(C2CC(=O)N3CN(C)CSC3=C2C#N)cc1OC (stereo not given)	8.9µM*	8.9µM*	7
COc1ccccc1C1CC(c2c(-c3ccccc3)c3cc(Cl)ccc3[nH]c2=O)=NN1S(C)(=O)=O (stereo not given)	?	?	5
Cc1cc(CN2CCN(CCC#N)CC2)c(O)c(C2(C)CCCCC2)c1	-15%	0%	2
CN1C(=O)C(O)(CC(=O)c2cccc(-n3cccc3)c2)c2ccccc21 (stereo not given)	-20%	?	14
CCOP(=O)(c1ccccc1)C1(O)CCCCC1 (stereo not given)	-11%	2%	-3
Cc1ccc(C2/C(=C(/O)c3ccccc3)C(=O)C(=O)N2CCN2CCOCC2)o1 (stereo not given)	-2%	?	-7
COc1ccc(S(=O)(=O)N2CCN(C(=O)c3c(C)nn(-c4ccccc4)c3Cl)CC2)cc1	-16%	32µM*	9
